The list is not random: actives were taken first. Their share in the collection is about 0.71%.
RGS12 GoLoco inh: blocks human Gai1 binding to RGS12 GoLoco peptide, red readout; P63096; 0.44% of 230,000 active; Potency, µM (highest dose often 61.6 µM), for the others: top-dose activity, negative = inhibition, hits mostly inhibitors; Gai1:RGS12 GoLoco peptide FP, rhodamine, 10 min; active means well fitted inhibition curve with a large enough effect, not every such curve was filed as active; inactive means no such curve, though single readings can be large or run the other way; further: on the % scale 0 is the no-effect control and ±100 the full control effect; nearly all actives have a fitted effect of over 30% in size
RECQ1 inh: blocks DNA unwinding by human RECQ1; RECQ1 DNA unwinding, red fluorescence kinetic read; P46063; Potency, µM (series often up to 57.3 µM), for the others: at the highest dose activity, negative = inhibition, most hits filed as inhibitors; 0.54% of 240,000 active; AID 2549;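 further: plate controls were vehicle for no effect and no enzyme for full effect; nearly all actives have a fitted effect of over 30% in size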
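50 nM RECQ1T1 preincubated 15 min with compound in Tris pH 8.0 buffer with MgCl2, DTT, Tween-20 and 2.5 ug/ml poly(dI-dC); started with 200 nM TAMRA/BHQ-2 forked duplex and 2 mM ATP. Unwinding read as fluorescence (525/598 nm), two reads 2 h apart.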
TRb SRC2 PPI: inhibitors of human thyroid hormone receptor beta-SRC2 interaction; TRbeta-SRC2 peptide binding, fluorescence polarization; receptor liganded with 1 µM T3; Potency, µM (titrated, usually from 106 µM), without a hit: at the top dose activity change, negative = inhibition, hits mostly inhibitors; 0.065% of 280,000 active;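 further: plate controls were bound peptide for no effect and peptide without receptor for full effect; nearly all actives have a fitted effect of over 50% in size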
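Human TRb LBD (0.6 uM) plus Texas Red-labeled SRC2 peptide (20 nM), 1uM T3, 5% DMSO, 5 hr at ambient temperature. Decreased polarization (555/632 nm) flags inhibition; data normalized to free and bound peptide controls.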
TexasRed fluor: alters Texas Red total fluorescence, flagging assay interference; Potency, µM (doses to about 106 µM), for inactives: at the top dose fluorescence change, negative = quenching; 0.29% of 280,000 active; TRb/SRC2 Texas Red total fluorescence interference; active means well fitted curve in either direction with a large enough effect; inconclusive means small, poorly fitted or top-dose-only effect; further: on the % scale 0 is the no-effect control and ±100 the full control effect
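Human TRβ ligand-binding domain (0.6 uM) and Texas Red SRC2 peptide (20 nM) in Tris buffer with 1 uM T3 and 5% DMSO were incubated with pinned compound for 5 hr at ambient temperature. Total fluorescence was computed as S + 2P (555/632 nm).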
BLM helicase inh: inhibitors of human Bloom syndrome helicase BLM | Potency, µM (doses to about 56.1 µM), for the others: top-dose activity change, negative = inhibition, hits mostly inhibitors | P54132 | recombinant BLM DNA unwinding, fluorescence dequenching | 0.2% of 350,000 active;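 further: plate controls were vehicle for no effect and no enzyme for full effect; nearly all actives have a fitted effect of over 35% in size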
ERG Ets-DNA blk: blocks human ERG Ets domain binding to DNA; P11308; fluorescence polarization, His-ERG Ets domain / labelled DNA; Potency, µM (top dose mostly 76.9 µM), without a hit: top-dose FP activity, negative = inhibition, usual class: inhibitors; 0.028% of 370,000 active; active means well fitted inhibition curve with a large enough effect in the polarisation, with a control signal flat; inconclusive means small, poorly fitted or top-dose-only effect, or effect the other way, or a change in a side signal; inactive means no such curve, though single readings can be large or run the other way; the % refers to the polarisation;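 further: polarization taken with two DNA probes labelled with fluorescein and Texas red; % of control where 0% means no effect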
Target sequence (P11308 whole entry, looked up, the tested form may be a part): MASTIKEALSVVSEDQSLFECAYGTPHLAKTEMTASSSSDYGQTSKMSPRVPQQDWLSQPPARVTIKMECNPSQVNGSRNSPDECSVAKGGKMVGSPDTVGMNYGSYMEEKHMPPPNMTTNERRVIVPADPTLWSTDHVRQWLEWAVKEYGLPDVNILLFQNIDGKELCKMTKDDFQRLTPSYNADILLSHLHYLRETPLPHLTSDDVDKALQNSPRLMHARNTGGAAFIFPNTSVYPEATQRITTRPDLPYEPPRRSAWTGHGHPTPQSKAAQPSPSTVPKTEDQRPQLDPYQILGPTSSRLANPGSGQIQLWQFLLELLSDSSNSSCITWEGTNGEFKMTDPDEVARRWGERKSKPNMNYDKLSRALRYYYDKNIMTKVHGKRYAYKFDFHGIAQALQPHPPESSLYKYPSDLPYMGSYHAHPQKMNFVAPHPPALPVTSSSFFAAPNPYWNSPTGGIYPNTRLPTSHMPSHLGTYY
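His-tagged ERG Ets domain (1 uM in the protein solution; 300mM KCl, 50mM Tris-HCl, 1mM EDTA, 1mM DTT, pH 7.5) received compound, then a probe mix of 5 nM fluorescein-DNA and 100nM Texas-615-DNA. Fluorescence polarization was read for both dyes.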
* marks the source's active call; other numbers are inactive results; i = inactive; ? = inconclusive; / = no result shown; ! = not confirmed by another sample; [ ] = another dose, or the depositor's remark. Unless noted, the call rests on the fitted dose curve; in most records, active means well fitted curve in the direction sought with a large enough effect; inconclusive means small, poorly fitted or top-dose-only effect, or another doubt; inactive means no such curve, though single readings can be large; an effect the other way counts as inactive or inconclusive. Potency means the concentration at half of the fitted maximal effect.

SMILES | RGS12 GoLoco inh | RECQ1 inh | TRb SRC2 PPI | TexasRed fluor | BLM helicase inh | ERG Ets-DNA blk
O=C1CC(c2ccc(O[C@@H]3OC(CO)[C@@H](O)C(O)C3O)cc2)Oc2cc(O)ccc21 (some centres not stated) | 1% | -5% | -2% | -1% | 3% | /
O=C(NCc1ccccc1)C(c1ccco1)N(C(=O)c1cnccn1)c1ccc(F)cc1 (configuration not stated) | 17% | -2% | -17% | -1% | -7% | 11%
O=C(O)CSCc1cccc2ccccc12 | 7%[14.2 µM] | / | / | / | / | /
c1ccc(-c2cn(-c3ccccc3)c3[n+]2CCS3)cc1 | -13% | i | -1% | -1% | -2% | 1%
C=CCCCCCCCCCCCC | / | / | 3%[201 µM] | -4%[201 µM] | / | /
C=CCn1c(NS(=O)(=O)c2ccccc2)c(S(=O)(=O)c2ccc(C)cc2)c2nc3ccccc3nc21 | 4% | -6% | -11% | -2% | 4.5µM* | -11%
CN(C)/C=C1\SC(=S)N(c2ccc(Br)cc2)C1=O | -117% | 32µM* | ? | 32µM*[fluorescent] | 4% | 130%
COc1ccc(Nc2nc(N)c3cc(OC)c(OC)cc3n2)cc1 | / | / | 3% | -6% | 16µM* | 7%
O=C(O)/C=C/C(=O)Nc1ccc(OC(F)(F)F)cc1 | -3% | i | -4% | -6% | 0% | -3%
COCOc1cc(OC)ccc1C(=O)/C=C/c1cccc(C(F)(F)F)c1 | 2% | -9% | -5% | 1% | -6% | /
COc1ccc2c(c1)cc(C(O)c1ccccn1)n2S(=O)(=O)c1ccccc1 (configuration not stated) | 4% | -13% | 5% | -3% | -3% | -1%
Cc1ccc(Cl)cc1N1CCN(C(=O)Cn2nc(C)n3c(cc4sccc43)c2=O)CC1 | / | / | -9% | 79µM*[quencher] | -5% | -7%
Cc1c(N2C(=O)c3ccc4c5c(ccc(c35)C2=O)CC4)c(=O)n(-c2ccccc2)n1C | 4% | 11µM* | -15% | -18% | 14µM* | 0%
CCN(CC)c1ccc2nc3c(=O)n(C)c(=O)n(C)c3nc2c1 | / | / | -24% | 22µM*[fluorescent] | ? | ?
COc1cc2ccc(=O)oc2cc1O | 28µM*! | ? | -10% | -4% | -1% | -1%
COc1ccccc1-n1c(=O)c(C#N)c(-c2ccc([N+](=O)[O-])cc2)c2cc(C(=O)c3cc(F)ccc3O)cnc21 | 9% | i | -1% | 1% | -13% | 11µM*
COc1ccccc1-c1ccc(/C=C2/C=C(CC(C)C)OC2=O)o1 | 30% | ? | 1% | 3% | -4% | 25%
COc1ccc([N+](=O)[O-])cc1NC(=O)Nc1ccc(OC)c(OC)c1 | 6% | i | -5% | -5% | 32µM* | -4%
C=C(C)C(=O)Nc1cccc(C2=NOC3(C2)C[C@H](C(N)=O)N(C(=O)c2ccccc2)C3)c1 (some centres not stated) | 3% | i | -2% | 0% | 1% | -11%
CC[n+]1cccc(-c2nc3ccccc3s2)c1 | 10µM* | 0% | 2% | 1% | -5% | 7%
Cc1ccc(C)c(-n2c3nc(=O)[nH]c(=O)c-3cc3cc([N+](=O)[O-])ccc32)c1 | -14% | 0% | 11% | -1% | 20µM* | 1%
COC(=O)c1ccc(/C(O)=C(\C#N)c2nc3ccccc3s2)cc1 | / | -2% | 1% | 2% | -3% | -6%
C[C@H](CC(=O)O)C(C(=O)O)C(=O)O | 8%[14.2 µM] | / | / | / | / | /
Cc1cccc(CNC(=O)Cc2ccc(NC(=O)N3CCCCc4ccccc43)cc2)c1 | / | / | -2% | 0% | -2% | -19%
C/C(N)=C(/C#N)C(=O)CSc1nnnn1-c1ccccc1 | / | -15% | 0% | -1% | -12% | -4%
SMILES | RGS12 GoLoco inh | RECQ1 inh | TRb SRC2 PPI | TexasRed fluor | BLM helicase inh | ERG Ets-DNA blk
CSc1nc2c(c(=O)[nH]1)C(c1cccc(F)c1F)CC(=O)N2 (configuration not stated) | / | / | 0% | 6% | -2% | -3%
CO[C@H]1C[C@@H]2CC[C@@H](C)[C@@](O)(O2)C(=O)C(=O)N2CCCC[C@H]2C(=O)OC([C@H](C)C[C@@H]2CC[C@@H](O)[C@H](OC)C2)CC(=O)[C@H](C)/C=C(\C)[C@@H](O)[C@@H](OC)C(=O)[C@H](C)C[C@H](C)/C=C/C=C/C=C/1C (some centres not stated) | -4% | i | 3% | -1% | -6% | /
c1ccc2c(c1)Cc1cc3cc4c(cc3nc1-2)OCO4 | 7% | -24% | -2% | -6% | 3% | /
Cc1cc(C)c2c(CC(=O)N(Cc3ccc(N(C)C)cc3)Cc3ccco3)coc2c1 | / | / | -8% | ? | -11% | -2%
O=C(O)/C=C/C(=O)Nc1ccc(OC(F)(F)F)cc1Br | -2% | -8% | 32µM* | -8% | -6% | -12%
Cc1nc2c(-c3ccccc3)c(C)[nH]n2c(=O)c1Cc1ccccc1 | 6% | -4% | 6% | 0% | -4% | 6%
N#CC(C#N)=c1ccc2c(c1)NC1(CCCCC1)N=2 | 156% | -10% | ? | 45µM*[fluorescent] | -13% | 14%
Cn1c(SCCC#N)nnc1-c1ccc(F)cc1 | 8% | i | -1% | 1% | 1% | /
O=C(CSc1nnc(SCc2ccccc2)s1)N/N=C/C=C\c1ccco1 | 27% | 25µM* | 3% | -21% | 18µM* | 5%
NCCCCCCC(O)(P(=O)(O)O)P(=O)(O)O | / | -9% | -5% | 1% | 2% | /
Cc1ccc(-n2cccc2/C=C2/NC(=O)N(CC(=O)Nc3cccc(C)c3)C2=O)cc1 | 7.9µM* | 1% | 6% | -2% | -3% | -2%
CC(=O)c1cc(O)c2ccccc2c1O | 14µM* | -6% | 3% | -7% | -14% | 0%
CCc1ccc(/C=C/c2c[nH]c3ccccc23)[n+](CC)c1 | 6.3µM* | -1% | -7% | -1% | 13% | -1%
CCN=c1scc(C)n1/N=C/c1ccc(O)c(O)c1O | 8% | 25µM* | 1% | -19% | -19% | -11%
COc1ccc(OCc2ccc(-c3nc(C#N)c(N4CCC(C)CC4)o3)o2)cc1 | / | / | -3% | -12% | -7% | 0%
Oc1cc(O)cc(/C=C/c2ccc(O)c(O)c2)c1 | 6% | -10% | ? | 50µM*![quencher] | -13% | -4%
COc1cccc(N2CCN(C(=O)Cn3c(-c4cccs4)cc4ccccc43)CC2)c1 | / | / | ? | 40µM*[quencher] | -3% | 3%
CCc1ccc2occ(CC(=O)NCc3ccccc3)c2c1 | / | / | 5% | 9% | -3% | 0%
O=C(Nc1cccc(Cl)c1)c1cc(N=Nc2ccc([N+](=O)[O-])cc2Cl)ccc1O | 17% | -5% | 2% | -5% | 18µM* | -6%

Assay outcomes: PubChem, National Center for Advancing Translational Sciences (NCATS)
